# Assay results from PubChem BioAssay (NCI).
# Compounds without any hit were thinned out: in the full panel of roughly 83,000, 20% have a hit.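 The test compound was applied at a single concentration to cells in 96-well plates for 48 hours, and percent growth was recorded.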 A number with no mark means an inactive call. Active and inactive are the calls of the source. Rule for the calls: active = growth percent below 10; inactive = the rest.
# Key:
# Assay in all cases: NCI-60 one-dose screen, 48 h (100 = growth as untreated, 0 = no growth, -100 = all killed)
# Conditions in all cases: 10 µM unless noted
# NCI-H23 lung = test system: NCI-H23 lung
# NCI-H226 lung = test system: NCI-H226 lung
# NCI-H322M lung = test system: NCI-H322M lung
# HOP-62 NSCLC = test system: HOP-62 NSCLC
# NCI-H460 lung = test system: NCI-H460 lung
# HOP-92 NSCLC = test system: HOP-92 NSCLC
# A549/ATCC NSCLC = test system: A549/ATCC NSCLC
# 786-0 renal = test system: 786-0 renal
# COLO 205 colon = test system: COLO 205 colon
# DU-145 prostate = test system: DU-145 prostate
# K-562 leukemia = test system: K-562 leukemia
# MALME-3M melanoma = test system: MALME-3M melanoma
# MDA-MB-231 breast = test system: MDA-MB-231 breast
# RXF 393 renal = test system: RXF 393 renal
# SF-268 CNS = test system: SF-268 CNS
# SF-295 CNS = test system: SF-295 CNS
# SF-539 CNS = test system: SF-539 CNS
# UACC-257 melanoma = test system: UACC-257 melanoma
# M14 melanoma = test system: M14 melanoma
SMILES,growth (NCI-H23 lung),growth (NCI-H226 lung),growth (NCI-H322M lung),growth (HOP-62 NSCLC),growth (NCI-H460 lung),growth (HOP-92 NSCLC),growth (A549/ATCC NSCLC),growth (786-0 renal),growth (COLO 205 colon),growth (DU-145 prostate),growth (K-562 leukemia),growth (MALME-3M melanoma),growth (MDA-MB-231 breast),growth (RXF 393 renal),growth (SF-268 CNS),growth (SF-295 CNS),growth (SF-539 CNS),growth (UACC-257 melanoma),growth (M14 melanoma)
COc1cc(/C=C\C(C)=N\Nc2ccccc2)ccc1O,91.2%,109%,128%,67.5%,111%,100%,80.7%,97.4%,111%,102%,56.1%,127%,76.8%,108%,76.4%,85.5%,88.1%,79.2%,97.5%
COc1ccc(NS(=O)(=O)N2CCCCC2)cc1,106%,96.2%,102%,107%,113%,84.6%,108%,109%,105%,116%,93.8%,117%,91.5%,105%,98.9%,113%,108%,102%,102%
O=C(CC(C(=O)c1ccccc1)N1CCN(Cc2ccccc2)CC1)c1ccccc1 (stereo not given),84%,104%,112%,104%,104%,80.7%,98%,95.8%,70.3%,86.2%,19.5%,110%,96%,95%,106%,109%,93.8%,93.7%,77.9%
O=C(C(=O)N1CCOCC1)c1cn(CCCn2cc(C(=O)C(=O)N3CCOCC3)c3ccccc32)c2ccccc12,113%,102%,103%,103%,129%,78.8%,104%,104%,105%,115%,111%,99.8%,93.4%,119%,105%,106%,102%,107%,101%
NS(=O)(=O)c1ccc(-n2ncc3c(NC4CCCCC4)ncnc32)cc1,103%,91.5%,107%,101%,110%,47.4%,83%,81%,95%,100%,54.4%,108%,85.9%,13.4%,116%,48.9%,90.9%,79.6%,98.2%
COc1cc(/C=C/c2cc(/C=C/c3ccc(O)c(OC)c3)n(C(=O)c3ccc(Cl)cc3)n2)ccc1O,21.8%,48.4%,28.5%,20.3%,4.86% (active),-2.95% (active),12.4%,19.5%,98.7%,19.9%,2.24% (active),44.6%,31.8%,15.3%,27%,48%,10.1%,63.2%,-1.11% (active)
NC(=O)NC1(C(=O)O)CCCC1,105%,111%,115%,110%,112%,121%,101%,107%,107%,118%,99.9%,114%,109%,125%,106%,116%,102%,101%,113%
Cc1cc(=O)[nH]c(/C(=N/Nc2ccccc2)C(=O)c2ccc(Cl)cc2)n1,105%,109%,107%,104%,109%,88.7%,92.5%,82.2%,106%,105%,52.7%,114%,102%,28.5%,117%,75.7%,92.3%,103%,97.1%
O=C(O)c1ccc2cccnc2c1O,8.65% (active),6.97% (active),12.4%,13.6%,6.87% (active),-29.3% (active),10.4%,7.02% (active),-70.9% (active),22.2%,11.1%,-7.97% (active),11.4%,27.7%,21.6%,6.02% (active),10.4%,-9.12% (active),8.98% (active)
O=C(Nc1ccccc1)c1cc(-n2cnc([N+](=O)[O-])c2)cc(-n2cnc([N+](=O)[O-])c2)n1,98.6%,86.2%,92%,102%,119%,49.7%,87%,102%,97.4%,110%,86.5%,94.4%,88.6%,-14.6% (active),119%,130%,102%,89.3%,94.6%
Cc1sc2nc(N3CCCCC3)[nH]c(=O)c2c1C,95.8%,88%,102%,93.3%,101%,93.8%,83.2%,94.1%,100%,111%,91.2%,100%,99.4%,101%,98%,97%,97.9%,89.1%,98.8%
COc1cnc2c(c1)C(=O)c1c-2n(CCCN2CCCC2)c(=O)c2cc(F)ccc12,-19.5% (active),-81.2% (active),4.72% (active),-16.4% (active),-47.9% (active),-5.39% (active),-80.4% (active),-88.5% (active),-6.43% (active),-1.81% (active),-45.1% (active),-71.9% (active),23%,-81% (active),12.1%,-20.4% (active),-39.3% (active),-12.2% (active),2.05% (active)
COc1c(O)cc2c(c1CC=C(C)C)OC(=O)c1c(cc(O)c(CC=C(C)C)c1O)O2,-8.77% (active),88.1%,77.1%,6.39% (active),9.47% (active),54.6%,57.1%,19.3%,107%,71.6%,23.9%,113%,4.16% (active),-43.5% (active),41%,81%,68.8%,92.6%,27.3%
c1ccc(-c2n(Cc3ccc4ccccc4c3)cc[n+]2Cc2ccc3ccccc3c2)cc1,-38.7% (active),-9.03% (active),8.84% (active),-44.8% (active),-78.5% (active),-69.6% (active),12.5%,-80.7% (active),-79.1% (active),4.64% (active),-36.7% (active),-67.8% (active),-82.7% (active),-84.7% (active),-58.2% (active),-51% (active),-34.7% (active),-57.1% (active),-60.5% (active)
O=C(CNC(=O)c1cccc2ccccc12)Nc1ccccc1Oc1cccc(O)c1,41.5% [5 µM],58.6% [5 µM],45.1% [5 µM],19.2% [5 µM],11.2% [5 µM],72.9% [5 µM],21.8% [5 µM],19.6% [5 µM],33.8% [5 µM],17.1% [5 µM],9.03% [5 µM] (active),63.6% [5 µM],48.9% [5 µM],-19% [5 µM] (active),49.9% [5 µM],3.33% [5 µM] (active),-18.4% [5 µM] (active),45% [5 µM],-8.22% [5 µM] (active)
